This note sets out measurements from PubChem BioAssay (NCATS).

Values without a mark were called inactive. Records with an inconclusive call do not appear. Some of the results follow. The source made the active and inactive calls. Unless noted, the call rests on the fitted dose curve; in most records, active means well fitted curve in the direction sought with a large enough effect; inconclusive means small, poorly fitted or top-dose-only effect, or another doubt; inactive means no such curve, though single readings can be large; an effect the other way counts as inactive or inconclusive.

Assay [1] concerns the target Calcium and integrin-binding protein 1 (Homo sapiens) (UniProt Q99828). In words: Primary qHTS for Identification of Calcium Integrin Binding Protein 1 (CIB1) Competitor (AID 1508620).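 Further: GST tagged CIB1 binding a fluorescein labelled alphaIIb integrin peptide tracer; top concentration of the series differs between compounds; on the % scale 0 is the no-effect control and ±100 the full control effect.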 The method, boiled down:
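CIB1-GST (1 uM final) and compound incubated 15 min at room temperature before adding FITC-alphaIIb peptide tracer (100 nM final). Competition for binding read by fluorescence polarization (ex 480, em 540) after another 15 min at room temperature.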
In general terms: qHTS replaces the single test concentration by a dilution series.

For assay [2], the target named is Glutathione peroxidase 1 (Homo sapiens) (UniProt P07203). In words: Primary qHTS Assay for Inhibitors of Recombinant Selenoprotein Glutathione Peroxidase 1 (GPX1) (AID 1845191). Further: nearly all actives have a fitted effect of over 65% in size. The gist of the method: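 NADPH consumption tracked by fluorescence at 340/450 nm between t=0 and t=15 min, room temperature. Final mix: 10 nM GPX1, 100 nM glutathione reductase, 1 mM GSH, 0.5 mM NADPH, 0.5 mM cumene hydroperoxide, 0.01% BSA; 30 min compound–enzyme preincubation.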

Assay [3] deals with DNA repair nuclease/redox regulator APEX1 (Homo sapiens) (UniProt P27695). Briefly: Confirmation qHTS Assay for Inhibitors of the Human Apurinic/apyrimidinic Endonuclease 1 (APE1) (AID 2572). Further: potency means the concentration at half of the fitted maximal effect; nearly all actives have a fitted effect of over 30% in size. As to conditions: purified APE1, fluorogenic abasic-site DNA cleavage. The method, boiled down:
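Inhibition is measured on a short double-stranded THF-site oligo, 50 nM final, whose incision relieves BHQ-2 quenching of TAMRA. After 15 min enzyme–compound preincubation at RT, three reads a minute apart are taken.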

Assay [4] has as its target Tyrosyl-DNA phosphodiesterase 1 (Homo sapiens) (UniProt Q9NUW8). In words: Confirmation Assay for Inhibitors of Tyrosyl-DNA Phosphodiesterase (TDP1) (AID 489007). Further: potency means the concentration at half of the fitted maximal effect; nearly all actives have a fitted effect of over 40% in size. As to conditions: recombinant human TDP1 enzymatic activity, dose-response. The gist of the method:
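AlphaScreen read-out: streptavidin donor and anti-FITC acceptor beads (10 ug/ml) bind intact substrate, so Tdp1 removal of tyrosine-FITC lowers signal. Enzyme 1 nM, substrate 15 nM, 5 min reaction at room temperature after 15 min compound preincubation.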

Assay [5] has as its target Lethal(3)malignant brain tumor-like protein 1 (Homo sapiens) (UniProt Q9Y468). Briefly: qHTS Assay for the Inhibitors of L3MBTL1: Hit Validation (AID 540279). Further: potency means the concentration at half of the fitted maximal effect; nearly all actives have a fitted effect of over 70% in size. As to conditions: L3MBTL1 methyl-lysine binding inhibition, biochemical qHTS. The method, boiled down: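 AlphaScreen displacement: 50 nM L3MBTL1 bound to 75 nM biotin-H3K9me1 peptide for 30 min, compound added for 30 min at room temperature, then beads at 10 ug/mL final for 30 min in the dark. Cefsulodin titration served as intraplate control.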

A short description of assay [6]: qHTS Assay for the Inhibitors of L3MBTL1: Hit Validationin AlphaScreen Counterscreen (AID 602224). Further: 0% is about no effect. The method, boiled down: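 No MBT protein present; 1 nM b-His6 links SA-donor/Ni-acceptor beads (10 ug/mL each). Cpd + peptide 15 min RT, beads 30 min RT dark, AlphaScreen luminescence.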
For assay [7], the target named is Phosphoglycerate kinase, glycosomal (Trypanosoma brucei brucei) (UniProt P07378). In words: qHTS for inhibitors of Phosphogylcerate Kinase: Hit Validation Screen (AID 686980). Further: potency means the concentration at half of the fitted maximal effect; nearly all actives have a fitted effect of over 65% in size. The following applies: TbPGK coupled GAPDH assay, Kinase-Glo luminescence. The method, boiled down: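 Recombinant glycosomal PGK reaction used 1,3-bisphosphoglycerate generated in-well by GAPDH (100nM final) in 100mM TEA pH 7.6, 5mM MgCl2, 0.01% Tween-20. After 60 minutes at room temperature, ATP was read by Kinase-Glo Plus luminescence end-point.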

The target of assay [8] is DNA polymerase iota (Homo sapiens) (UniProt Q9UNA4). Briefly: qHTS for Inhibitors of Polymerase Iota: Confirmatory Assay for Cherry-picked Compounds (AID 720496). Further: potency means the concentration at half of the fitted maximal effect. As to conditions: Pol iota primer extension, TAMRA/BHQ fluorescence. The method, boiled down: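 Enzyme (10 nM Pol iota) and compound sit together for 15 min at room temperature. Adding annealed primer/TAMRA-reporter/BHQ-2-template substrate, 50 nM final, starts the reaction, which is followed by fluorescence over 10 min.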

The target of assay [9] is Bifunctional 3'-5' exonuclease/ATP-dependent helicase WRN (Homo sapiens) (UniProt Q14191). Briefly: qHTS for Inhibitors of WRN Helicase: Confirmatory Assay for Cherry-picked Compounds. (AID 720497). Further: potency means the concentration at half of the fitted maximal effect; nearly all actives have a fitted effect of over 65% in size. As to conditions: WRN helicase DNA unwinding, fluorescence kinetic. The method, boiled down:
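Compound and 20 nM WRN incubated 15 min, RT. Forked duplex (100 nM) plus ATP (2 mM) added. Fluorescence monitored kinetically and normalized to controls.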

Assay [10] can be described thus: qHTS for Inhibitors of WRN Helicase: Thiazole Orange DNA Binding Counterscreen (AID 720499).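 Further: drop in dye fluorescence marks compound binding to DNA; on the % scale 0 is the no-effect control and ±100 the full control effect; nearly all actives have a fitted effect of over 60% in size.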 The gist of the method: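 To exclude WRN hits acting through DNA binding, fluorescence of 100 nM thiazole orange bound to 50 nM unlabeled DNA is read (ex 480, em 530 nm) 15 min after compound addition at room temperature.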
For assay [11], the target named is DNA polymerase kappa (Homo sapiens) (UniProt Q9UBT6). Briefly: qHTS for Inhibitors of Polymerase Kappa: Confirmatory Assay for Cherry-picked Compounds (AID 720501). Further: potency means the concentration at half of the fitted maximal effect. The following applies: purified Pol-kappa, fluorescent strand-displacement substrate. The gist of the method: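 Strand-displacement fluorescence read-out: TAMRA reporter released from a BHQ-2-quenched template, measured at 525/598 nm over a 10 min kinetic window. Substrate was 50 nM final; enzyme was 10 nM Pol-kappa, preincubated 15 min at room temperature with compound.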

The target of assay [12] is DNA polymerase eta (Homo sapiens) (UniProt Q9Y253). In words: qHTS for Inhibitors of Polymerase Eta: Confirmatory Assay for Cherry-picked Compounds (AID 720502). Further: potency means the concentration at half of the fitted maximal effect. The following applies: Pol eta primer extension, TAMRA/BHQ fluorescence, 10 min. The gist of the method:
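Compounds are preincubated 15 min at room temperature with 10 nM human Pol eta, with buffer-only wells serving as negative control. Adding 50 nM final substrate starts the reaction, and TAMRA fluorescence is read over 10 min.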

For assay [13], the target named is RecQ-like DNA helicase BLM (Homo sapiens) (UniProt P54132). In words: qHTS for Inhibitors of WRN Helicase: BLM Helicase Counterscreen for WRN Inhibitors (AID 720503). Further: potency means the concentration at half of the fitted maximal effect; nearly all actives have a fitted effect of over 60% in size. The following applies: Recombinant BLM helicase DNA unwinding, red fluorescence. The gist of the method:
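BLM at 1 nM was preincubated with compound for 15 min at room temperature in 25 mM Tris-HCl pH 8.0, 50 mM NaCl, 2 mM MgCl2, 1 mM DTT and 0.01% Tween-20. Unwinding was started with 100 nM DNA and 2 mM ATP (final). Fluorescence (ex 525/em 598 nm) was read twice, 15 min apart, and normalized to enzyme-free and DMSO controls.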

In assay [14] the target is Rap guanine nucleotide exchange factor 3 (Homo sapiens) (UniProt O95398). In words: Confirmatory qHTS for antagonist of cAMP-regulated guanine nucleotide exchange factor 3 (EPAC1) (AID 1645880). Further: potency means the concentration at half of the fitted maximal effect; nearly all actives have a fitted effect of over 55% in size. The method, boiled down: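 Released BODIPY-GDP fluoresces less than Rap1-bound BODIPY-GDP; the signal is followed at 480/540 nm at 5-min intervals over 30 min, after 5 min at room temperature. Reactions contain 100 nM EPAC1, 250 nM RAP1B-BODIPY-GDP and 50 uM GDP; results are normalized to ATA and DMSO.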

Assay [15] has the same target. Briefly: Confirmatory qHTS for agonist of cAMP-regulated guanine nucleotide exchange factor 3 (EPAC1) (AID 1645881).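 Further: EPAC1 catalysed release of BODIPY-GDP from Rap1B seen as fluorescence loss; 100% = effect of cAMP agonist control; nearly all actives have a fitted effect of over 75% in size.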
For assay [16] the target is unchanged. Briefly: Counterscreen qHTS for antagonist of cAMP-regulated guanine nucleotide exchange factor 3 (EPAC1) (AID 1645888). Further: % of control where 0% means no effect. The gist of the method:
(§1)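 Rap1B-BODIPY-GDP 250 nM + GDP 50 uM; cpds 7-pt, final 9.74 nM–152 uM (activator mode) or from 7.32 nM upwards (inhibitor mode); RT; FI 480/540 nm at 5 and 30 min, then ± cAMP, reread.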
On the technique in general: A counterscreen serves to expose hits that act by an unwanted route or on another target.

Assay [17] can be described thus: AP1 Signaling Pathway (AID 357; active means well fitted curve in either direction with a large enough effect, not every such curve was filed as active;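 further: ME-180 reporter cells stimulated with EGF at its EC50 level; on the % scale 0 is the no-effect control and ±100 the full control effect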). The following applies: ME-180 AP-1-bla reporter, EGF-induced, beta-lactamase ratio, 5 h; at 7.69 µM (top of the series) unless noted. The method, boiled down:
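First, ME-180 AP-1-bla cells were cultured overnight at 37 °C in low-serum Opti-MEM. Next, titrated compounds with EC50 EGF were incubated 5 hours. Finally, CCF4 was added for 2.5 hours and the 460/530 nm ratio recorded.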

Assay [18] is described as follows: NFAT Signaling Pathway (AID 444; active means well fitted curve in either direction with a large enough effect, not every such curve was filed as active;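 further: carbachol stimulus at about its EC50 of 1 µM final; on the % scale 0 is the no-effect control and ±100 the full control effect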). As to conditions: Jurkat NFAT-bla M1, carbachol, beta-lactamase ratio, 5 h; at 7.69 µM (top of the series) unless noted. The gist of the method:
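Read-out: CCF4 FRET ratio (460 nm/530 nm) after 1 h RT dye loading, used for %activity and AC50 from titration series. Cells: Jurkat NFAT-β-lactamase/M1 line, treated with compound plus 1 uM carbachol for 5 h, 37 °C.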

Assay [19] is described as follows: Stat Signaling Pathway (AID 446; active means well fitted curve in either direction with a large enough effect, not every such curve was filed as active;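 further: ME-180 cervical cancer cells given 40 pM IL-6 alongside compound; SIE-controlled beta-lactamase reporter measured as 460/530 nm FRET emission ratio; on the % scale 0 is the no-effect control and ±100 the full control effect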). As to conditions: ME-180 (cervical carcinoma) SIE beta-lactamase reporter, IL-6 stimulated, 5 h; at 7.69 µM (top of the series) unless noted. The gist of the method:
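Normalization used AC90 stimulation (300 pM IL-6) and AC90 inhibition (125 nM pan-JAK inhibitor at 40 pM IL-6). The underlying signal is SIE-driven beta-lactamase in ME-180 cells after 5 h IL-6 exposure with compound.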

Assay [20] concerns the target Glucocorticoid receptor (Homo sapiens) (UniProt P04150). Briefly: GR-GFP Redistribution (AID 450;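 active means compounds whose dose series gives a full or clear partial fitted curve of increased nuclear translocation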; further: potency means the concentration at half of the fitted maximal effect). The following applies: U2OS GR-GFP nuclear translocation, laser cytometry, 2 h.
The target in assay [21] is Mitogen-activated protein kinase 10 (Mus musculus) (UniProt Q61831). Briefly: JNK3 AlphaScreen Assay (AID 530; active means well fitted curve in either direction with a large enough effect, not every such curve was filed as active). The method, boiled down: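 Kinase buffer: 20 mM Tris-HCl pH 7.6, 10 mM MgCl2, 1 mM DTT, 0.1 mM Na3VO4, 0.01% Tween-20; ATP 10 uM. Substrate biotin-GST-cJun(1-79), enzyme from activated HepG2 lysates. Detection by Ser73 phospho-antibody AlphaScreen.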
A general note: Bead proximity is the source of the signal in Alpha formats.

In assay [22] the target is Rap guanine nucleotide exchange factor 4 (Homo sapiens) (UniProt Q8WZA2). Briefly: Confirmatory qHTS for agonist of cAMP-regulated guanine nucleotide exchange factor 4 (EPAC2) (AID 1645884).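 Further: nucleotide exchange releases bodipy-GDP from Rap1 and this lowers its fluorescence; on the % scale 0 is the no-effect control and ±100 the full control effect; nearly all actives have a fitted effect of over 65% in size.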
Assay [23] has the same target. In words: Confirmatory qHTS for antagonist of cAMP-regulated guanine nucleotide exchange factor 4 (EPAC2) (AID 1645885). Further: on the % scale 0 is the no-effect control and ±100 the full control effect; nearly all actives have a fitted effect of over 25% in size.
Assay [24] has as its target Rap guanine nucleotide exchange factor 3 (Homo sapiens) (UniProt O95398). Briefly: Counterscreen qHTS for agonist of cAMP-regulated guanine nucleotide exchange factor 3 (EPAC1) (AID 1645889). Further: % of control where 0% means no effect; nearly all actives have a fitted effect of over 40% in size. The method, boiled down: as §1

Chain of Calcium and integrin-binding protein 1 (Homo sapiens) (Q99828 whole entry, looked up): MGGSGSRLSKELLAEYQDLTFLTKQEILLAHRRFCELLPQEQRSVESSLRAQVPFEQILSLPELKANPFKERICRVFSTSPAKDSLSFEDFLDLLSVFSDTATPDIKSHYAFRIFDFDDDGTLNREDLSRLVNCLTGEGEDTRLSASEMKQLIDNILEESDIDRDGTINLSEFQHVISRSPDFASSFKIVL
Chain of Rap guanine nucleotide exchange factor 3 (Homo sapiens) (O95398 whole entry, looked up): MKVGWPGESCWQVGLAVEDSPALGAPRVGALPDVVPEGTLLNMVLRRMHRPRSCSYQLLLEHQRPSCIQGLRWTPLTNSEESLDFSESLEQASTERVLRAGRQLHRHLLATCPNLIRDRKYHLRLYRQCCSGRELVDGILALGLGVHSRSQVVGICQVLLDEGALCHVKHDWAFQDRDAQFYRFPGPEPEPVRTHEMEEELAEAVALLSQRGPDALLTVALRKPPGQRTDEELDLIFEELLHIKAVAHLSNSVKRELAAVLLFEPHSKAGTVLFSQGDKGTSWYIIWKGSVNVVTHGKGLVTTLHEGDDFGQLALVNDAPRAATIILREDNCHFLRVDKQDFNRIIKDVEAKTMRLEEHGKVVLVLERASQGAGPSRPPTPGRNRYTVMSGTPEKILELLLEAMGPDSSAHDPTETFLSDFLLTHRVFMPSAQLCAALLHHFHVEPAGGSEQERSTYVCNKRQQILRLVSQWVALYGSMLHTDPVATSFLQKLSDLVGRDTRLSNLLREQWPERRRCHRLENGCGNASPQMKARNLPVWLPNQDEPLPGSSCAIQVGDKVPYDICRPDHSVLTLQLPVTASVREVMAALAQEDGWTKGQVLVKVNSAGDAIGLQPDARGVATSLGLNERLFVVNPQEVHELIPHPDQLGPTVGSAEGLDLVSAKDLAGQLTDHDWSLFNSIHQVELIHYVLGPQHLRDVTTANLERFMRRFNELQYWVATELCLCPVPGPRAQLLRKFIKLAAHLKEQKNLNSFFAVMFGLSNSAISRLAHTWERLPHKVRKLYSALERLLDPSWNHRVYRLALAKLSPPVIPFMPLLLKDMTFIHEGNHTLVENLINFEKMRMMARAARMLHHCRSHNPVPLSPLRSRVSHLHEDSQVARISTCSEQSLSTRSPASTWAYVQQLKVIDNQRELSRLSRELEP
Chain of Glutathione peroxidase 1 (Homo sapiens) (P07203 whole entry, looked up): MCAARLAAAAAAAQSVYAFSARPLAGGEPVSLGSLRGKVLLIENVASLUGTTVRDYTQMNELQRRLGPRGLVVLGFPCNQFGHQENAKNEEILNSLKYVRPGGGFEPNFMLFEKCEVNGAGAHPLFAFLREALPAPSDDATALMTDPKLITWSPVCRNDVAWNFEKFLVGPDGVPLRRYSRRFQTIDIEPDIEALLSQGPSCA
Chain of Rap guanine nucleotide exchange factor 4 (Homo sapiens) (Q8WZA2 whole entry, looked up): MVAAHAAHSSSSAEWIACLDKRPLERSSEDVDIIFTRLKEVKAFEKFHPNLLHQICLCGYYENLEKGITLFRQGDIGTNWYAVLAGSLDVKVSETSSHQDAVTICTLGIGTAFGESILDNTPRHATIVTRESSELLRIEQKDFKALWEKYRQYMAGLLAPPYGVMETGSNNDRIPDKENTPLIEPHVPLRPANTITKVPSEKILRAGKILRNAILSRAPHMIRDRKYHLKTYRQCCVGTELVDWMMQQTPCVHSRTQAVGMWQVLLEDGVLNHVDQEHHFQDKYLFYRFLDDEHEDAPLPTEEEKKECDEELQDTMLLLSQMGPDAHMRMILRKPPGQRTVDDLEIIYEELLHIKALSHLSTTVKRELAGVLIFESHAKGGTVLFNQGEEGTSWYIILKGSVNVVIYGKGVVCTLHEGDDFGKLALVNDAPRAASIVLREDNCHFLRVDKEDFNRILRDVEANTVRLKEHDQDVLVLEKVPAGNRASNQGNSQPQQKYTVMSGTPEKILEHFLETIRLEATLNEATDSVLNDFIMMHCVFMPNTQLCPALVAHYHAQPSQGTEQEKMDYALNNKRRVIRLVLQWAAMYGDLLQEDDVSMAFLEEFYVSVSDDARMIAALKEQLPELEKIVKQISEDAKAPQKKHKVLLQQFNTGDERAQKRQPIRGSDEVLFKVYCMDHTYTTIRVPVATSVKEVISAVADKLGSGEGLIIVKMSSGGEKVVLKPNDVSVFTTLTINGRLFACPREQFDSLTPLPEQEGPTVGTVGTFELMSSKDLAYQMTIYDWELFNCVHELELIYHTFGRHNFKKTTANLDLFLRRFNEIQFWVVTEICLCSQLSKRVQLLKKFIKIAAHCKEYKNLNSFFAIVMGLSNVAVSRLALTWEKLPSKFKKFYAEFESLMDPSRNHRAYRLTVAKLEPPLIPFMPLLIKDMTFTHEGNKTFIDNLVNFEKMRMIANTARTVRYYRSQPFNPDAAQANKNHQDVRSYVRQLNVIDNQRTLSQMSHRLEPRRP
Chain of Tyrosyl-DNA phosphodiesterase 1 (Homo sapiens) (Q9NUW8 whole entry, looked up): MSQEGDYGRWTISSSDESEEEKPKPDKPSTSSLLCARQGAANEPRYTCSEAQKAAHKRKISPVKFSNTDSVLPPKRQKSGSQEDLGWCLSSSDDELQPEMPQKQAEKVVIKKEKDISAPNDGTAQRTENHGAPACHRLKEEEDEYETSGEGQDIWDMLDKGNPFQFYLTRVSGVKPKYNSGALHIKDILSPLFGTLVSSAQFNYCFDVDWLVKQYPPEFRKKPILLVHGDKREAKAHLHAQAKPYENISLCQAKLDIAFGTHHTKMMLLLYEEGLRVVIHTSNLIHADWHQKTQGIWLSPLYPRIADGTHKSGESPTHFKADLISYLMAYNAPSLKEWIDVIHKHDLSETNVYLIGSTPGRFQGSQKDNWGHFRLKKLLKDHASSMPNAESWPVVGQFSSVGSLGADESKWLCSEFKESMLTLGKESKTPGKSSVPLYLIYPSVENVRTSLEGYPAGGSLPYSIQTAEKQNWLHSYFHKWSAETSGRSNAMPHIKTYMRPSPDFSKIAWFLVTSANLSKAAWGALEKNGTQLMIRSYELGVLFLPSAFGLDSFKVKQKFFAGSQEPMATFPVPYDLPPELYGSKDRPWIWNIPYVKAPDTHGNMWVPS
Chain of DNA polymerase iota (Homo sapiens) (Q9UNA4 whole entry, looked up): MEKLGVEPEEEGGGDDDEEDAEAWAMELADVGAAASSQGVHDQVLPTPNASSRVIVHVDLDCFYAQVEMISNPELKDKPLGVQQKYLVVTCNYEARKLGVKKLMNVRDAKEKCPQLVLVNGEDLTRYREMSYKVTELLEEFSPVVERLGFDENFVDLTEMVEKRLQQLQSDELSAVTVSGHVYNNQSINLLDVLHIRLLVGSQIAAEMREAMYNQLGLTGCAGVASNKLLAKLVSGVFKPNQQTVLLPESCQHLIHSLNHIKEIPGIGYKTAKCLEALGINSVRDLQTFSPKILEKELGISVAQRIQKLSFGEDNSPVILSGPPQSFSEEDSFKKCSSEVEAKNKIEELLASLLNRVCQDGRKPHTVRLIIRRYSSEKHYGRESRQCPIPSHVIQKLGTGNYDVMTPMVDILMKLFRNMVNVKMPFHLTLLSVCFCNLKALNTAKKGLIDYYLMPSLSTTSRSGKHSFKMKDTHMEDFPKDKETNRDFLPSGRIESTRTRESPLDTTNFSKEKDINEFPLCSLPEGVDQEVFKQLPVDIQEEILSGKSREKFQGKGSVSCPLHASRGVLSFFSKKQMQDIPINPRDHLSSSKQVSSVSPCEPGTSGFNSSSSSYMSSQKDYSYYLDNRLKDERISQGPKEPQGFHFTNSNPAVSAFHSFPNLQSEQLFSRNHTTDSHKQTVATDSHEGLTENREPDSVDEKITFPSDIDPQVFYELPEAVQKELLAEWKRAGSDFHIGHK
Chain of Phosphoglycerate kinase, glycosomal (Trypanosoma brucei brucei) (P07378 whole entry, looked up): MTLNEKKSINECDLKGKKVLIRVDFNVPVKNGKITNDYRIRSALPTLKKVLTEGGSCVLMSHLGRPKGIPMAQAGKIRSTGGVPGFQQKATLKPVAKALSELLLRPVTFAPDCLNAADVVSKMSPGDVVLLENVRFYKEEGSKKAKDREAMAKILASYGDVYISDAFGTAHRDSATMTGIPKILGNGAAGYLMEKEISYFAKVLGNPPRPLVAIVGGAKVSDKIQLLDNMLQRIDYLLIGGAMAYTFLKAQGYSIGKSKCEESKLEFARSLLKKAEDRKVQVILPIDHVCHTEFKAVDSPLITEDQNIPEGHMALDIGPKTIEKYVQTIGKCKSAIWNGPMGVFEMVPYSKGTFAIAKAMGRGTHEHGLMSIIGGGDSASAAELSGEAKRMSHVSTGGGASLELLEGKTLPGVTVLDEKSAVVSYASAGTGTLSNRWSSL
Chain of DNA repair nuclease/redox regulator APEX1 (Homo sapiens) (P27695 whole entry, looked up): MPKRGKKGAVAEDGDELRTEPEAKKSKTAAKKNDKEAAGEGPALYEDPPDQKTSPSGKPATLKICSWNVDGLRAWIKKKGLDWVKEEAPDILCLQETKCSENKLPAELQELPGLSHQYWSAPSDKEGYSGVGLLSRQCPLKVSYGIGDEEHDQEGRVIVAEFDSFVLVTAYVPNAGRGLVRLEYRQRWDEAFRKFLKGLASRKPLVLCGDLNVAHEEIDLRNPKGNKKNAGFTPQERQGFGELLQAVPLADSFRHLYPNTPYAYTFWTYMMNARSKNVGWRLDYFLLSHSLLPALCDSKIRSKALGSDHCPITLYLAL

Turning to `Cc1ccc(NS(=O)(=O)c2cc3c(cc2Cl)CCC(=O)N3)cc1Cl`, the Potency result in assay [1] and in assay [2] was “inactive” throughout.
Regarding `CN(C(=O)c1cn2c(-c3ccc(C(F)(F)F)cc3)cnc2cn1)c1ccc(C#N)cc1`, the Potency entry in [1] and in [2] was “inactive” in each case.
Take `Cc1ccccc1NC(=O)CN1C(=O)N/C(=C\c2cccn2-c2cccc(C(=O)O)c2)C1=O`: the Potency was 28.2 µM (active) in assay [3]; 1.78 µM (active) in assay [4]; 1.5 µM (active) in [5]; 5.8 µM (active) in assay [7]; 16.8 µM (active) in assay [8]; 6.07 µM (active) in assay [9]. Besides, the Potency in assay [11] was 2.99 µM (active); in assay [12] it was 16.9 µM (active); in assay [13] it was 7.64 µM (active). The call in assay [6] and in assay [10] was inactive. The Potency entry in [1] is “inactive”.
Take `CC(=O)c1ccc(N2CCN(S(=O)(=O)c3ccc4c(c3)C(Cl)(Cl)C(=O)N4)CC2)cc1`: the Potency entry in [1] is “inactive”. The Potency in assay [14] is 26.9 µM (active). For the same compound, the result in assay [15] and in assay [16] was inactive.
For `CNc1oc(-c2cccs2)nc1C#N`, the results for the activity change, negative = inhibition in [17] and in [18] were 3.62% [at 17.2 µM] and 11.4% [at 17.2 µM], respectively. Moreover, the activity, negative = inhibition in [19] is -2.1% [at 17.2 µM]. Further, the Potency in assay [20] was more than 20.6 µM. Besides, the Potency result in assay [1] is “inactive”.
For the compound `Fc1ccc(CSc2nc3ncc(Br)cc3[nH]2)cc1`, in assay [4], the Potency was 56.2 µM (active). The Potency result in assay [1] is “inactive”.
`COC(=N)c1nc2ccc3ncnc(Nc4ccc(F)cc4Br)c3c2s1`: the Potency result in assay [1] and in [2] was “inactive” in each case.
As for `CCCn1c(-c2ccc(F)cc2)nc2c(N3CCC(N(C)C)C3)nc(C)nc21` (configuration not stated), the compound was classed as inactive in assay [21]. Further, in assay [1], the Potency entry is “inactive”.
In the case of `CCC(=O)NC(c1cc(Cl)c2ccccc2c1O)C(C)C` (configuration not stated), the Potency entry in assay [1] and in assay [23] was “inactive” throughout. Also, the compound was classed as inactive in assay [15], in [22], in assay [16] and in assay [24].
